# Reference: PMC7862700, “An all-to-all approach to the identification of sequence-specific readers for epigenetic DNA modifications on cytosine”
# What was measured:
# Assay in all cases: DAPPL (digital affinity profiling via proximity ligation, sequencing); 10 mM Tris-HCl pH 7.5, 50 mM NaCl, 1 mM DTT, 4% glycerol, room temperature, 30 min; GST-TFs on glutathione beads, 16-mer random dsDNA library, 0.1% formaldehyde crosslink after washing; high values mean tight binding
# FEV = biological target: T1, FEV (Homo sapiens, UniProt Q99581 1-238); settings: protein: recombinant; tags: N-terminal GST; dsDNA, one strand shown
# T1 sequence: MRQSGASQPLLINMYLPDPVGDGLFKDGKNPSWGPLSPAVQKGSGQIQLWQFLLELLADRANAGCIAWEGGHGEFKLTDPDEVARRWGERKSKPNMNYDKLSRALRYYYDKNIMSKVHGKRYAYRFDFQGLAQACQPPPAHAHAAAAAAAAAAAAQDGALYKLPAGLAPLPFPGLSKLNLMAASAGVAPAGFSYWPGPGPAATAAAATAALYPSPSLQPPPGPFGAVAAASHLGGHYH
# How it was run: (§1)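 Sequencing on an Illumina NextSeq500 followed washing, crosslinking with 0.1% formaldehyde, proximity ligation (BsaI/T4 ligase, 1 h, 37 °C) and PCR amplification of pools that had been incubated for 30 min at room temperature with 200 nmole of a random double-stranded 16-mer DNA library in Tris/NaCl/DTT/glycerol buffer. Each pool held DNA-barcoded human transcription factors, expressed in yeast as GST fusions and captured on glutathione beads, plus a tag-only sample. Binding signal is a hexamer's read frequency for a factor divided by its frequency in the tag-only sample.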
# ETV5 = ETV5 (Homo sapiens, UniProt P41161 1-510); settings: protein: recombinant; tags: N-terminal GST; dsDNA, one strand shown
# How it was run: as §1
# HSF1 = HSF1 (Homo sapiens, UniProt Q00613 1-529); settings: protein: recombinant; tags: N-terminal GST; chain copies: 3; dsDNA, one strand shown
# How it was run: as §1
# SPIC = biological target: T2, SPIC (Homo sapiens, UniProt Q8N5J4 1-248); settings: protein: recombinant; tags: N-terminal GST; dsDNA, one strand shown
# T2 sequence: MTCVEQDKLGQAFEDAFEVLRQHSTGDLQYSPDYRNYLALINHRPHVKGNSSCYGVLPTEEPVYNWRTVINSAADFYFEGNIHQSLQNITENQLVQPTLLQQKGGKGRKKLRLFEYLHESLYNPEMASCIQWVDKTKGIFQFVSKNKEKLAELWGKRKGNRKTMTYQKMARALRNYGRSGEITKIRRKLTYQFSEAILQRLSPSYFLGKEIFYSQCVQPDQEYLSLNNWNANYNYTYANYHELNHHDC
# How it was run: as §1
# ELF4 = ELF4 (Homo sapiens, UniProt Q99607 1-663); settings: protein: recombinant; tags: N-terminal GST; dsDNA, one strand shown
# How it was run: as §1
# ELK4 = biological target: T3, ELK4 (Homo sapiens, UniProt P28324-2 1-405); settings: protein: recombinant; tags: N-terminal GST; dsDNA, one strand shown
# T3 sequence: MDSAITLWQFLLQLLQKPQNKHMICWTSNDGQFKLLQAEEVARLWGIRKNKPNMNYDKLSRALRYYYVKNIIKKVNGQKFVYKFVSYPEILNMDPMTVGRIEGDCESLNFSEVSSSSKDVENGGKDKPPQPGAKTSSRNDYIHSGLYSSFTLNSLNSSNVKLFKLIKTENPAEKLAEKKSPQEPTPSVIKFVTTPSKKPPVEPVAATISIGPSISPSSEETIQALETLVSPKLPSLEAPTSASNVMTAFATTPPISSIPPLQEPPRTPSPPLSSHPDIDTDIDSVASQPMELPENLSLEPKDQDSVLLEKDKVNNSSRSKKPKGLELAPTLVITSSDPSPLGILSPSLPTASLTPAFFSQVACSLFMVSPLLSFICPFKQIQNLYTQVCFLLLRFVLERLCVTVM
# How it was run: as §1
# ETV2 = biological target: T4, ETV2 (Homo sapiens, UniProt O00321 1-342); settings: protein: recombinant; tags: N-terminal GST; dsDNA, one strand shown
# T4 sequence: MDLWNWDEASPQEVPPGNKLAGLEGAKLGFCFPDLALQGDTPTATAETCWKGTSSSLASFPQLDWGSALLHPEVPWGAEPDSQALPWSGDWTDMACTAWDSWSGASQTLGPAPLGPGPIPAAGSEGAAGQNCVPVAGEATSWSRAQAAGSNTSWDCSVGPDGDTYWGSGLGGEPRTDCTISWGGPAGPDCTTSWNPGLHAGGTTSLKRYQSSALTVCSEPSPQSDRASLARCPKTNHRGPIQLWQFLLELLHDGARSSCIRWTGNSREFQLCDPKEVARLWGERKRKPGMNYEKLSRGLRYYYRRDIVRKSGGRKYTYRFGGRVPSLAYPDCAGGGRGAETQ
# How it was run: as §1
# ELF3 = biological target: T5, ELF3 (Homo sapiens, UniProt P78545 1-371); settings: protein: recombinant; tags: N-terminal GST; dsDNA, one strand shown
# T5 sequence: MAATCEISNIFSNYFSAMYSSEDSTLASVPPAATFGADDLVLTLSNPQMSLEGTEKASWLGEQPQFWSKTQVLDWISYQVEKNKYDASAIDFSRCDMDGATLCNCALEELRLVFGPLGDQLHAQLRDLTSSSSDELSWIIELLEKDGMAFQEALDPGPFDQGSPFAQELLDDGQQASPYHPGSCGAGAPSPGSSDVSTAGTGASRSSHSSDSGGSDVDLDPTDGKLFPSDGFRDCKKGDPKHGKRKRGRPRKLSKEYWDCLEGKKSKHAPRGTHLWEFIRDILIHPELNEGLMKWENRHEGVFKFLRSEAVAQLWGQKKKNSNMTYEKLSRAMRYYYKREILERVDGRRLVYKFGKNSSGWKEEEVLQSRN
# How it was run: as §1
# CRX = CRX (Homo sapiens, UniProt O43186 1-299); settings: protein: recombinant; tags: N-terminal GST; dsDNA, one strand shown
# How it was run: as §1
# Sequence of ETV5 (P41161 whole entry): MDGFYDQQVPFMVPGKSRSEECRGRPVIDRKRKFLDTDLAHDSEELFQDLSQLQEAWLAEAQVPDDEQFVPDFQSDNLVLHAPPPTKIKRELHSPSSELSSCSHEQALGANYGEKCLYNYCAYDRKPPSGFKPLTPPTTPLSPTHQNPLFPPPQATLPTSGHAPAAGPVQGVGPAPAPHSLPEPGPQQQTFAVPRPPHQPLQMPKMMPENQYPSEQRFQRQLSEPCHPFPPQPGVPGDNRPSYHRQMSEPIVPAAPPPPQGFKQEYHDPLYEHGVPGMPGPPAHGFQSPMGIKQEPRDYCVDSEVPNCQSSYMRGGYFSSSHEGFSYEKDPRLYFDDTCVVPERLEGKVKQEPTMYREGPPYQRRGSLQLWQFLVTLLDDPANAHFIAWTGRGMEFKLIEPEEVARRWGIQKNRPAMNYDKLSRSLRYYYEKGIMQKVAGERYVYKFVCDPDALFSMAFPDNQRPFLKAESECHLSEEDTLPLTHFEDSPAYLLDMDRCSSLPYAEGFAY
# Sequence of CRX (O43186 whole entry): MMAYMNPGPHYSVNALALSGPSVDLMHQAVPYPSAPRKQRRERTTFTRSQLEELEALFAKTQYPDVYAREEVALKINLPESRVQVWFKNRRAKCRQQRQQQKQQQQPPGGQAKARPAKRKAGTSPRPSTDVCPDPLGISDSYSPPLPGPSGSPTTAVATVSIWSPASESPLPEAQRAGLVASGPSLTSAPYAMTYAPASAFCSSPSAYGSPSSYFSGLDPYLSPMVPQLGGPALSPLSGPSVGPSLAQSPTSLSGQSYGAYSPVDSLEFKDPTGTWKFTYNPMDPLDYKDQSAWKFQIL
# Sequence of ELF4 (Q99607 whole entry): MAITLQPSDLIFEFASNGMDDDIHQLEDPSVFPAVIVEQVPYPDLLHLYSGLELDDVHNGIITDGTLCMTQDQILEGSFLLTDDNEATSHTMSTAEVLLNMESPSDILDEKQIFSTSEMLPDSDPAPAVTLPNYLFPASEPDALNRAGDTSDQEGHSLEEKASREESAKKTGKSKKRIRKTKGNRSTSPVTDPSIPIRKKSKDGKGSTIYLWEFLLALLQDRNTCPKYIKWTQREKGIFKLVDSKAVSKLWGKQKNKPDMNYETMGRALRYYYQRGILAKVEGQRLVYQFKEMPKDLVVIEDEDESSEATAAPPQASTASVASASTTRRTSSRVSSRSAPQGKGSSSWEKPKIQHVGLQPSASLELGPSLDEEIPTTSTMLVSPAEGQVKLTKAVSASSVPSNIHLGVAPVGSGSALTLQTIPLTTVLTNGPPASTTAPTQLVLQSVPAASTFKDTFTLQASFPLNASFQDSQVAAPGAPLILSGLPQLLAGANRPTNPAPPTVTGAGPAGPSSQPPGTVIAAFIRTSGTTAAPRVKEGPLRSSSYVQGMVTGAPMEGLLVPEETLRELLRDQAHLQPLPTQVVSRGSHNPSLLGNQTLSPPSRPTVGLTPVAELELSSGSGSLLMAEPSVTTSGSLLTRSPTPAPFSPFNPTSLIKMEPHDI
# Sequence of HSF1 (Q00613 whole entry): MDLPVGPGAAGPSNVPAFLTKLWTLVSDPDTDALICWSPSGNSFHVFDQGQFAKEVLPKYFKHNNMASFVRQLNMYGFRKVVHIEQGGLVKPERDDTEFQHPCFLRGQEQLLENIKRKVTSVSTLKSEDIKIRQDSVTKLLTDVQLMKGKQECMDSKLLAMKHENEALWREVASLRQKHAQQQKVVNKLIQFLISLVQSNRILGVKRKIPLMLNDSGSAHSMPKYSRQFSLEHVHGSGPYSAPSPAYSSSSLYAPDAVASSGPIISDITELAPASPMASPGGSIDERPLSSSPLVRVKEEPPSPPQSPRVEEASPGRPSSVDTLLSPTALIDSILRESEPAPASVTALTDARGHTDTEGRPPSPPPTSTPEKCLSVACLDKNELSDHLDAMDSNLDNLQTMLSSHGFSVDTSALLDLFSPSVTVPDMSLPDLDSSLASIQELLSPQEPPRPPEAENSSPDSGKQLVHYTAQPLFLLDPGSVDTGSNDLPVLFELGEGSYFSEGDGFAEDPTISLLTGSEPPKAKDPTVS
sequence,measurement,setting,value
ATACCT,binding signal,FEV,"1.04 fold enrichment (6-mer frequency, TF over GST control)"
same,binding signal,ETV5,"1.01 fold enrichment (6-mer frequency, TF over GST control)"
same,binding signal,HSF1,"1.01 fold enrichment (6-mer frequency, TF over GST control)"
same,binding signal,SPIC,"1.11 fold enrichment (6-mer frequency, TF over GST control)"
same,binding signal,ELF4,"1.1 fold enrichment (6-mer frequency, TF over GST control)"
same,binding signal,ELK4,"1.1 fold enrichment (6-mer frequency, TF over GST control)"
same,binding signal,ETV2,"1.09 fold enrichment (6-mer frequency, TF over GST control)"
same,binding signal,ELF3,"1.08 fold enrichment (6-mer frequency, TF over GST control)"
same,binding signal,CRX,"1.12 fold enrichment (6-mer frequency, TF over GST control)"
